Screening data deposited in PubChem by National Center for Advancing Translational Sciences (NCATS).
IL-1B inflam inh = inhibitors of inflammasome signaling (IL-1 beta secretion). THP-1 LPS/ATP IL-1B secretion, AlphaLISA, 16 h; hits give low values. activity change, % at 57.5 µM. 4.7% of 360,000 active. AID 743279; in the data active means activity change below about -50%; inconclusive means mostly about -30% to -49%
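THP-1 cells pretreated 1 hr with compounds (up to 57.5 uM final), then stimulated with LPS (250 ng/mL final) plus ATP (1.25 mM final); secreted IL-1B measured by AlphaLISA after 16 hr, decreased signal indicating inhibition.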
HT1080 IDH1KD tx = toxicity to HT-1080 IDH1 knockdown cells (counter line) | HT-1080 IDH1 knockdown viability, ATP luminescence, 48 h | Potency, µM (highest dose often 46.1 µM), for the others: at the highest dose activity, negative = toxicity, usual class: cytotoxic | 2% of 360,000 active | AID 686971;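 further: potency means the concentration at half of the fitted maximal effect; 0% = DMSO wells and -100% = cell-free medium wells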
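Knockdown cells (IDH1KD HT-1080) received compounds 2 h after plating at 750 cells/well and were kept 48 h at 37 °C in 5% FBS RPMI. A CellTiter-Glo luminescence read gave % activity for curve fitting.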
TDP1 cell noCPT = qHTS for Inhibitors of human tyrosyl-DNA phosphodiesterase 1 (TDP1): qHTS in cells in absence of CPT; 15% of 420,000 active; DT40 Tdp1-/- hTDP1 cells, no CPT, ATP luminescence, 48 h; Potency, µM (top dose mostly 46.2 µM), for inactives: top-dose activity change, negative = growth inhibition, usual class: inhibitors; further: potency means the concentration at half of the fitted maximal effect; nearly all actives have a fitted effect of over 55% in size
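Camptothecin absent (DMSO only). Human TDP1-complemented DT40 knockout cells, 400 cells/well, 37 °C for minimum 48 hr; ATP measured via CellTiter-Glo, 30 min dark incubation, luminescence.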
ELG1 DNA repair = blocks ELG1-dependent DNA repair in HEK293T cells | AID 504467 | Potency, µM (top dose mostly 46.1 µM), without a hit: at the top dose activity change, negative = inhibition, most hits filed as inhibitors | 2.3% of 330,000 active | HEK293T ELG1-luciferase reporter, luminescence, 16 h; DNA damage induced by 5-fluorouridine; further: potency means the concentration at half of the fitted maximal effect; nearly all actives have a fitted effect of over 55% in size
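Step one: seed 2,000 cells per well. Step two: pin-transfer compound or DMSO alongside 5-fluorouridine. Step three: incubate 16 hr, 37 °C, 5% CO2. Step four: add ONE-Glo, wait 30 min, read luminescence.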
DT40 TDP1 CPT = DT40-hTDP1 cell growth loss with CPT. chicken DT40 Tdp1-/-;hTDP1 cells + 20 nM CPT, ATP luminescence, 48 h. Potency, µM (series often up to 46.2 µM), for inactives: at the top dose activity change, negative = growth inhibition, hits mostly inhibitors. 12% of 420,000 active; further: potency means the concentration at half of the fitted maximal effect; nearly all actives have a fitted effect of over 55% in size
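Cell growth measured by CellTiter-Glo luminescence after a minimum 48 h, 37 C compound exposure with 20 nM CPT in Tdp1-knockout DT40 cells stably expressing hTDP1, seeded 400/well; qHTS titration format.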
HT1080-NT tox = kills 2HG-producing HT-1080-NT fibrosarcoma cells | HT-1080-NT fibrosarcoma viability, CellTiter-Glo ATP luminescence, 48 h | Potency, µM (doses to about 46.1 µM), for the others: top-dose activity, negative = less viability, most hits filed as cytotoxic | 1.6% of 360,000 active | AID 686970;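 further: NT is the 2HG producing partner of a matched IDH1 knockdown line; potency means the concentration at half of the fitted maximal effect; 0% = DMSO-treated cells and -100% = media-only wells without cells; nearly all actives have a fitted effect of over 55% in size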
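Viability by CellTiter-Glo luminescence after 48 h compound exposure at 37C of HT-1080-NT cells (750/well, RPMI, 5% FBS). % activity scaled between DMSO wells and medium-only wells, then curve-fitted and categorized by curve class.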
Active calls of the source: *; ? = inconclusive; / = not tested or not shown. Compounds with a hit are over-represented: about 19% of the library has one in this group of screens. Unless noted, the call rests on the fitted dose curve; in most records, active means well fitted curve in the direction sought with a large enough effect; inconclusive means small, poorly fitted or top-dose-only effect, or another doubt; inactive means no such curve, though single readings can be large; an effect the other way counts as inactive or inconclusive. Unless noted, on the % scale 0 is the no-effect control and ±100 the full control effect.

SMILES	IL-1B inflam inh	HT1080 IDH1KD tx	TDP1 cell noCPT	ELG1 DNA repair	DT40 TDP1 CPT	HT1080-NT tox
COc1ccccc1N1CCN(C(=O)c2cc3c(=O)oc4ccccc4c3s2)CC1	/	/	-3.9%	/	2.2%	/
Cc1ccc(CNC(=O)c2ccc(Cn3cc(-c4ccc(C)cc4)nc3-c3ccncc3)cc2)cc1	?	-18.3%	?	?	?	-5.1%
CN(C)S(=O)(=O)c1ccc(C(=O)NCCSc2ccccc2)cc1	-6.5	-9.7%	?	?	-20.2%	-4.7%
O=C(NCc1ccccn1)c1c(-c2ccccc2)sc2ccccc12	81.0	2.6%	?	-10.3%	23.1µM*	0.0%
CCOC(=O)C1C(=O)CC(C)(O)C(C(=O)OCC)C1c1cccs1 (stereo not drawn)	-1.4	7.8%	-0.2%	10.4%	8.2%	8.7%
COc1ccccc1NC(=O)Nc1nc(C(N)C(C)C)cs1 (stereo not drawn)	-26.8	?	20.6µM*	/	?	?
CC(C)(C)OC(=O)N1CCCC(C(=O)Nc2cccc(C(=O)N3CCOCC3)c2)C1 (stereo not drawn)	-14.5	9.5%	-0.1%	/	-8.6%	8.8%
CCOc1ccccc1C(=O)NCCNC(=O)c1ccccc1OCC	30.7	?	-24.6%	/	-16.9%	15.3%
Cc1ccc2[nH]c3c(c2c1)CCN(C)C3	?	-2.1%	-0.6%	0.7%	5.9%	-3.3%
Cc1[nH]c2ccccc2c1-c1csc(NC(=O)CSCCO)n1	?	-1.9%	-31.4%	?	?	-4.6%
Cc1nc(N2N=C(c3ccc(Cl)cc3)CC2c2ccco2)sc1C(=O)N(C)C (stereo not drawn)	?	?	16.4µM*	?	20.6µM*	-24.0%
CCn1nc(C)c(CN2CCC3(CCC(CNC(=O)c4ccccc4)O3)CC2)c1C (stereo not drawn)	/	/	-4.4%	/	3.5%	/
Cc1[nH]c2ccccc2c1C1=NNC(=Nc2ccc(F)cc2)SC1	-66.2*	-23.7%	?	?	?	-26.4%
Cn1ncc(Cl)c1C(=O)N1CCN(c2ccc(F)cc2)CC1	2.6	2.6%	1.4%	-9.9%	3.1%	0.1%
Cc1ccc(S(=O)(=O)N[C@H](C(=O)OCC(=O)N2N=C(c3ccc(Cl)cc3)CC2c2ccco2)C(C)C)cc1 (stereo partly drawn)	-18.2	-8.4%	23.1µM*	?	23.1µM*	-9.8%
Cc1ccc(S(=O)(=O)N2CCCc3cc(NS(=O)(=O)c4cccc(Cl)c4)ccc32)cc1	/	/	20.6µM*	/	20.6µM*	/
CCC(=O)N1N=C(c2ccc(NS(=O)(=O)c3ccccc3)cc2)CC1c1ccco1 (stereo not drawn)	-6.2	0.0%	23.1µM*	?	?	-22.3%
Cc1cc(F)ccc1C(O)c1ncc(-c2ccccc2C(F)(F)F)[nH]1 (stereo not drawn)	-15.3	-7.3%	-26.2%	/	-24.6%	-10.3%
CCCCOc1ccc(C2c3c(oc4ccc(C)cc4c3=O)C(=O)N2CCCN(C)C)cc1OCC (stereo not drawn)	/	/	-6.0%	/	-13.0%	/
Cc1onc(-c2c(F)cccc2Cl)c1C(=O)c1ccccc1	/	8.8%	?	-7.5%	1.1%	2.4%
COc1ccc(CN(C)C(=O)c2cccc(S(=O)(=O)N3CCCc4ccccc43)c2)c(OC)c1OC	-13.1	-1.7%	20.6µM*	/	18.4µM*	-1.4%
COc1ccc(OC)c(NC(=O)Nc2nc(C(C)N)cs2)c1 (stereo not drawn)	-68.9*	-21.5%	?	/	-29.0%	-28.5%
COc1ccc(C)c2sc(N3CCN(C(=O)c4cccc(F)c4)CC3)nc12	/	/	-25.2%	/	-17.5%	/
Cc1ccc(S(=O)(=O)N(CC(=O)N=Nc2c(O)[nH]c3ccccc23)c2cccc(C)c2)cc1	-0.8	13µM*	20.6µM*	20.6µM*	?	?
O=C(NCc1ccc(Cl)cc1Cl)C1CCN(S(=O)(=O)c2ccc3c(c2)OCCCO3)CC1	-6.4	-20.9%	?	?	20.6µM*	0.0%
CCN(CC)S(=O)(=O)c1cccc(C(=O)Nc2ccc(C#N)cc2)c1	-15.5	-18.6%	8.2µM*	?	?	-1.6%
